Reference: PubChem BioAssay (NCI)
The panel holds about 79,000 compounds, 15% with a hit somewhere; the sample as a whole holds those more often. The source made the active and inactive calls. Cut-off read from the data, not from the text of the source: active = growth inhibition above about 70%; inactive = the rest.

Assay: NCI Yeast Anticancer Drug Screen. Data for the cln2 rad14 strain (AID 165);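 note: 0% = growth equal to vehicle treated cultures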
Details: S. cerevisiae cln2 rad14 strain, at 5.0 µM (retest, dose inferred, filed as 0.5), active compounds read high
Procedure, shortened: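 Relative to vehicle controls, growth inhibition of compound-treated cln2 rad14 yeast was recorded.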

Compound	growth inhibition
CC(C)C1/C(=N/O)CC(c2ccccc2)N(N=O)C1c1ccccc1 (stereo not drawn)	15% (inactive)
Cc1c(N)nc(C2CC(=O)N2CC(N)C(N)=O)nc1C(=O)NC(C(=O)NC(C)C(O)C(C)C(=O)NC(C(=O)NCCc1nc(-c2nc(C(=O)NCCCNC3CCCC3)cs2)cs1)C(C)O)C(OC1OC(CO)C(O)C(O)C1OC1OC(CO)C(O)C(OC(N)=O)C1O)c1cnc[nH]1 (stereo not drawn)	93% (active)
CCOC(=O)C1(Br)CCN(S(=O)(=O)c2ccc(C)cc2)c2ccccc2C1=O (stereo not drawn)	-6% (inactive)
O=C(C[n+]1ccccc1)c1ccc2ccc3ccc(Cl)cc3c2c1	2% (inactive)

Same assay, conditions: S. cerevisiae cln2 rad14 strain, at 50.0 µM (retest, dose inferred, filed as 5.0), active compounds read high

Compound	growth inhibition
CC(C)c1ccc2c(c1)CC[C@@H]1[C@](C)(CO)CCC[C@]21C	96% (active)
O=c1c2ccccc2ncn1Cc1ccccc1[N+](=O)[O-]	-17% (inactive)
O=C(NO)C(=O)Nc1cc(Cl)ccc1Cl	94% (active)
CCCCCCCCCCCCOC(=O)C[n+]1cccc(C(=O)Nc2ccccc2)c1	99% (active)
O=C1C=CC(=O)c2ccc(=O)ccc21	98% (active)
Cn1c(=O)nc2n(-c3ccc(Cl)cc3)c3cc(Cl)ccc3nc-2c1=O	20% (inactive)
Clc1ccc(CN2COc3c(ccc4ccccc34)C2)cc1	85% (active)
C1CCN(c2nc(N3CCOCC3)c3[nH]c(N4CCCCC4)nc3n2)CC1	49% (inactive)
O=C1c2ccccc2-c2cc([N+](=O)[O-])c([N+](=O)[O-])cc21	90% (active)
CCC[CH2][Sn]([CH2]CCC)([O]C(=O)Cc1ccc(F)cc1)[O]C(=O)Cc1ccc(F)cc1	16% (inactive)
ClCc1ccc2oc3ccccc3c2c1	-8% (inactive)
O=C1Oc2ccccc2C(=O)/C1=C/N1C(=O)/C(=C/c2ccc([N+](=O)[O-])cc2)SC1=S	83% (active)
COC1=CC(=O)c2ncc(Cl)cc2C1=O	96% (active)
CN(C)c1ccc(C(c2ccc(N(C)C)cc2)c2ccc3c(c2)OCO3)cc1	32% (inactive)
CC(C)(C)OC(=O)CSC#N	39% (inactive)
CN=c1ss/c(=N\C(=S)N(C)C)n1-c1ccccc1	13% (inactive)
CCCCCCCCCCCCCCCBr	-5% (inactive)
O=c1c2ccccc2[nH]c2c1[nH]c1ccccc12	11% (inactive)
COc1cc(/C=C/c2cc[n+](C)cc2)ccc1O	16% (inactive)
COc1cc(C2c3cc4c(cc3C(OC3CCCCO3)C3COC(=O)C23)OCO4)cc(OC)c1OC (stereo not drawn)	-2% (inactive)

Compound	growth inhibition
O=S(=O)(N/N=C/c1ccc(Cl)cc1Cl)c1ccccc1	-15% (inactive)
Cc1ccc(C(=O)/C(Cl)=N/O)cc1	99% (active)
Cc1ccnc(NS(=O)(=O)c2ccc(N=Cc3c4ccccc4nc4cc(Cl)ccc34)cc2)n1	1% (inactive)
COc1cc(CCN=Cc2cc(Cl)cc(Cl)c2O)c([N+](=O)[O-])cc1OC	57% (inactive)
COc1ccc(C(C)c2cc3c(cc2OC/C(C)=N/NC(N)=O)OCO3)cc1 (stereo not drawn)	97% (active)
C/C(CCC1CCc2ccccc2C1)=N\NC(N)=O (stereo not drawn)	-13% (inactive)
Cc1nc(C(N)=S)sc1C(=O)CC(=O)C(=O)Nc1nc2ccccc2[nH]1	3% (inactive)
Clc1ccc([O][In]([O]c2ccc(Cl)cn2)[O]c2ccc(Cl)cn2)nc1	-4% (inactive)
Cc1ccc(S(=O)(=O)C(=S)Sc2ccccc2)cc1	63% (inactive)
Fc1ccc2[nH]ccc2c1	47% (inactive)
C(=C/c1ccccc1)/C=N/Nc1ccccc1	-64% (inactive)
O=S1(=O)CC2C1C1(Cl)OC2(Cl)c2ccccc21 (stereo not drawn)	17% (inactive)
CCCNC(=O)C(=O)NNc1ccccc1	79% (active)
C/C(=N/O)c1cccc(C(F)(F)F)c1	-84% (inactive)
COC1=CC(=O)c2c(O)c3c(c(O)c2C1=O)OC1(Oc2c(cc4cc(C)oc(=O)c4c2O)CC1O)C3O (stereo not drawn)	99% (active)
CC(C)C1/C(=N/O)CC(c2ccccc2)N(N=O)C1c1ccccc1 (stereo not drawn)	96% (active)
Cc1c(N)nc(C2CC(=O)N2CC(N)C(N)=O)nc1C(=O)NC(C(=O)NC(C)C(O)C(C)C(=O)NC(C(=O)NCCc1nc(-c2nc(C(=O)NCCCNC3CCCC3)cs2)cs1)C(C)O)C(OC1OC(CO)C(O)C(O)C1OC1OC(CO)C(O)C(OC(N)=O)C1O)c1cnc[nH]1 (stereo not drawn)	97% (active)
CCOC(=O)C1(Br)CCN(S(=O)(=O)c2ccc(C)cc2)c2ccccc2C1=O (stereo not drawn)	66% (inactive)
O=C(C[n+]1ccccc1)c1ccc2ccc3ccc(Cl)cc3c2c1	39% (inactive)
